Screens from PubChem BioAssay.
The list is not random: actives were taken first. Their share in the collection is about 4.8%.
15-hLO inh – blocks human 15-lipoxygenase activity. 74,000 compounds, 1.4% hits. purified 15hLO-1, xylenol orange hydroperoxide absorbance. P16050. Potency, µM (titrated, usually from 57.1 µM), actives largely listed as inhibitors; further: nearly all actives have a fitted effect of over 55% in size
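Purified human 15hLO-1 (40 nM final) in 25 mM Hepes pH 7.5, 0.01% Triton X-100 was preincubated with compound 15 min at room temperature, then reacted 6 min with 50 uM arachidonic acid; hydroperoxide detected by Fe-XO, 573/405 nm absorbance ratio.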
TSHR agonist – TSH receptor (human) agonism | HEK293-CNG-TSHR cells (CNG channel as cAMP sensor), membrane potential dye, cAMP | Potency, µM (titrated, usually from 57.1 µM), most hits filed as activators | 73,000 compounds, 0.48% hits | AID 926; active means well fitted activation curve with a large enough effect in the main read-out, with a control signal flat, not every such curve was filed as active; inconclusive means small, poorly fitted or top-dose-only effect, or a change in a side signal; inactive means no such curve, though single readings can be large or run the other way; reference of the percent scale not stated here;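 further: the control signal comes from parental cells without the receptor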
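HEK 293 cells stably expressing TSHR and a modified CNG channel, with CNG-only parental cells as counterscreen, were preloaded 60 min at room temperature with membrane potential dye containing 100 uM RO 20-1724. Compound exposure was 30 min, and depolarization was read as fluorescence at 590 nm.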
ERK AVP block – inhibitors of vasopressin-stimulated ERK signaling pathway; 72,000 compounds, 0.99% hits; AID 995; HEK293-V1b, vasopressin-stimulated pERK AlphaScreen; Potency, µM (top dose mostly 57.5 µM), actives largely listed as inhibitors; further: nearly all actives have a fitted effect of over 55% in size
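qHTS, compounds titrated on V1b-expressing HEK293 cells. Preincubation 30 min at 37C, vasopressin 25 nM for 5 min, lysis 10 min, bead incubation 5 hr at room temperature.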
Caspase-1 inhib – allosteric or competitive inhibitors of human caspase-1; P29466; Potency, µM (series often up to 57.5 µM), usual class: inhibitors; AID 900; Caspase-1 enzyme, Ac-WEHD-AFC fluorogenic rate; 75,000 compounds, 0.03% hits
HEK293 cAMP ctrl – counter-screen for TSHR agonists: cAMP increase in parental HEK293; 73,000 compounds, 2.5% hits; Potency, µM (highest dose often 57.1 µM), hits mostly activators; AID 938; parental HEK293 CNG cAMP sensor, membrane potential fluorescence; further: nearly all actives have a fitted effect of over 55% in size
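Parental HEK 293 cells stably expressing a cAMP-gated CNG channel were loaded with membrane potential dye containing 100 uM RO 20-1724 for 60 min. Compound added for 30 min; depolarization read as fluorescence intensity at 590 nm.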
Casp7 inh – blocks human caspase-7 allosterically or competitively; P55210; recombinant caspase-7, Ac-DEVD-AFC fluorescence rate; Potency, µM (series often up to 57.5 µM), actives largely listed as inhibitors; 75,000 compounds, 0.02% hits; AID 889; active means well fitted inhibition curve with a large enough effect in the main read-out, with a control signal flat, not every such curve was filed as active; inconclusive means small, poorly fitted or top-dose-only effect, or a change in a side signal
Hits are given with their value; – = inactive; ? = inconclusive; · = no result shown; [ ] = another dose, or the depositor's remark. Unless noted, the call rests on the fitted dose curve; in most records, active means well fitted curve in the direction sought with a large enough effect; inconclusive means small, poorly fitted or top-dose-only effect, or another doubt; inactive means no such curve, though single readings can be large; an effect the other way counts as inactive or inconclusive.

SMILES	15-hLO inh	TSHR agonist	ERK AVP block	Caspase-1 inhib	HEK293 cAMP ctrl	Casp7 inh
O=C(Nc1nc(-c2ccco2)c(-c2ccco2)s1)C1CC(=O)N(c2ccc3c(c2)OCCO3)C1 (stereo not given)	2.5µM	–	?	?	–	–
CCC(C)(C)NC(=O)C(c1cccn1C)N(Cc1ccccc1)C(=O)Cn1nnc2ccccc21 (stereo not given)	–	?	–	–	10µM	–
O=C(Cn1cnc2c(cnn2-c2ccccc2)c1=O)OCc1ccccc1	–	?	?	–	?	–
COc1c(Cl)ccc(Cl)c1C(=O)O	–	·	–	–	·	–
Cn1cc(C(=O)c2ccc(Cl)cc2)cc1-c1nc2ccccc2n1C	–	?	32µM	–	32µM	–
Cc1nn(-c2ccccc2)c2c1/C(=N/O)CC(C)(C)C2	–	?	–	–	25.1µM	–
Cc1cnc(CNc2cc(-c3cccc(NS(C)(=O)=O)c3)ncn2)cn1	–	–	–	–	–	–
COc1ccc(-c2nc3cnc(Nc4cccc(OC)c4)nc3n(C)c2=O)cc1	–	–	?	–	–	–
CCCCCCN	–	–	–	–	–	–
CC(C)Oc1ccc(CSc2nnc3n(C)c(=O)c4c5c(sc4n23)CCCC5)cc1	–	?	–	–	15.8µM	–
c1ccc(CNc2ncnc3ccccc23)cc1	–	?	25.1µM	–	?	–
CCc1nnc(NC(=O)CSc2nnc(-c3ccccc3O)n2-c2ccc(C)cc2)s1	–	?	?	–	?	–
COc1ccc(C(=O)N2CCC3(CC2)CCN(c2ccncc2)CC3)cc1	–	–	–	–	–	–
O=C1c2ccccc2[C@@H]([C@@H]2c3ccccc3C(=O)c3cc(Br)ccc32)c2ccc(Br)cc21	–[11.4 µM]	–[11.4 µM]	?	–[11.5 µM]	–[11.4 µM]	–[11.5 µM]
COC(=O)C1=C(C)NC2=C(C(=O)CCC2)C1c1cccs1 (stereo not given)	–	–	–	–	–	–
O=c1cc(O)cc(/C=C\c2ccc(O)c(O)c2)o1	0.79µM	?	?	–	?	?
CCc1nnc(NC(=O)CSc2nnc(-c3ccccc3OC)n2-c2ccccc2)s1	–	?	–	–	10µM	–
O=C(NCc1ccccc1)NC1(C(=O)Nc2ccc3c(c2)OCCO3)CCCCC1	–	2µM	–	–	–	–
O=C1CC(c2cccc(Cl)c2)Cc2nc(N3CCN(c4ccccc4)CC3)ncc21 (stereo not given)	–	?	–	–	?	–
CCOC(=O)C1CCN(C(C(=O)Nc2ccc3c(c2)OCCO3)c2ccccc2)CC1 (stereo not given)	–	?	–	–	13µM	–
CC(=O)c1cccc(NC(=O)Nc2cc3sccc3n2C)c1	15.8µM	–	?	–	–	–
N#CC1=C(N)OC2=C(C(=O)CCC2)C12CCN(C(=O)OCc1ccccc1)CC2	25.1µM	–	–	–	–	–
COc1ccccc1N1C(=O)N(C(C)=O)C2C1Nc1ccccc1N2C (stereo not given)	?	–	25.1µM	?	–	–
CC1=C(C(=O)OCc2ccccc2)C(c2ccc(Cl)cc2)NC(=O)N1CCCCCC(=O)O (stereo not given)	·	?	–	–	?	–
O=C(O)/C=C/c1ccc(O)c(O)c1	–	·	–	–	·	–
SMILES	15-hLO inh	TSHR agonist	ERK AVP block	Caspase-1 inhib	HEK293 cAMP ctrl	Casp7 inh
Cc1ccc(C)n1NC(=O)c1cccs1	15.8µM	–	–	–	–	–
Cc1cc(N2CCCCC2)nc(SCC(=O)c2ccccc2)n1	–	?	–	–	?	–
Cc1ccc(NC(=O)Nc2cccs2)cc1	25µM	–	·	–	–	–
CCN1CCN(c2ncc3c(n2)CC(c2cc(OC)c(OC)c(OC)c2)CC3=O)CC1 (stereo not given)	–	?	–	–	10µM	–
O=S(=O)(c1ccccc1)N1CCC2(CCN(c3ncccn3)CC2)CC1	–	–	–	–	–	–
c1ccc(CCn2nnnc2C(c2cccnc2)N2CCN(c3ccccc3)CC2)cc1 (stereo not given)	–	–	–	–	–	?
COc1ccccc1-c1cc(Nc2ccn[nH]2)ncn1	–	–	?	–	–	–
CC(=O)c1cccc(NC(=O)Nc2cccs2)c1	?	–	·	–	–	–
COC(=O)C1=C(C)NC(C)=C(C(=O)OC)C1c1cc2ccc(C)cc2[nH]c1=O	–	16µM	–	–	–	–
CC(=O)N1CCC2(CCCN(c3ccccc3)C2)CC1	–	–	–	–	–	–
